Reference: paper PMC7862700, “An all-to-all approach to the identification of sequence-specific readers for epigenetic DNA modifications on cytosine”

Experiments:
Assay in all cases: DAPPL (digital affinity profiling via proximity ligation, sequencing); 10 mM Tris-HCl pH 7.5, 50 mM NaCl, 1 mM DTT, 4% glycerol, room temperature, 30 min; GST-TFs on glutathione beads, 16-mer random dsDNA library, 0.1% formaldehyde crosslink after washing; high values mean tight binding
Details in all cases: protein: recombinant; tags: N-terminal GST; dsDNA, one strand shown
[1] = target: T1, ERF (Homo sapiens, UniProt P50548 1-548)
T1 sequence: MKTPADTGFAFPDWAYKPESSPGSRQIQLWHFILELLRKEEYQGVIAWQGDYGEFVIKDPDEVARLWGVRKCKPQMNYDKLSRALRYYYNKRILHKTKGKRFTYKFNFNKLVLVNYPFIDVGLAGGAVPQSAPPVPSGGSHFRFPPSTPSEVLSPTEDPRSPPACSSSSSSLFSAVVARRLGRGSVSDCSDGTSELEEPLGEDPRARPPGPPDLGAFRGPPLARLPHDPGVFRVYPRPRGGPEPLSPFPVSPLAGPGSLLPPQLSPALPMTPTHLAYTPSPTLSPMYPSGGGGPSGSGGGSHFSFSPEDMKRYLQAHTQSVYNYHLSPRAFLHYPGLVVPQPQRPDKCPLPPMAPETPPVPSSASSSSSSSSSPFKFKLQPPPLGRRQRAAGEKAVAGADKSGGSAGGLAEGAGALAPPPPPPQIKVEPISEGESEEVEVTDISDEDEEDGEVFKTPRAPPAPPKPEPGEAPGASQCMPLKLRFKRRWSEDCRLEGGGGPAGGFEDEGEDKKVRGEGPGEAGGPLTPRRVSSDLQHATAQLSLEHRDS
How it was run: (§1)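 Binding signal is defined as a hexamer's read frequency for one factor over its frequency for the tag-only sample. To obtain reads, GST-fused human transcription factors were expressed in yeast, captured on glutathione beads, barcoded with DNA and pooled with that sample. Pools met 200 nmole of a 16-mer random double-stranded DNA library in Tris/NaCl/DTT/glycerol buffer for 30 min at room temperature before washing, 0.1% formaldehyde crosslinking, proximity ligation (BsaI/T4 ligase, 1 h, 37 °C), PCR and Illumina NextSeq500 sequencing.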

[2] = target: T2, ETV3L (Homo sapiens, UniProt Q6ZN32 1-361)
T2 sequence: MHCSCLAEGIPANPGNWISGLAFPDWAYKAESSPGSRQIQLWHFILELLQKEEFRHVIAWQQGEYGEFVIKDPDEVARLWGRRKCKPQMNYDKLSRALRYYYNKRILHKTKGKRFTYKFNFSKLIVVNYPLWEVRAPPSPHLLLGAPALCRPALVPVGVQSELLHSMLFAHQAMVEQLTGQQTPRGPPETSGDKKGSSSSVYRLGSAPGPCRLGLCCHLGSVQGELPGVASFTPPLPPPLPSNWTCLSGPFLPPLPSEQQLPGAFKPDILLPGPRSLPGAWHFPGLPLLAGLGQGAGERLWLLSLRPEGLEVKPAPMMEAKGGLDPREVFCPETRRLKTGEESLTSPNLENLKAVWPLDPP
How it was run: as §1

[3] = target: T3, ETS2 (Homo sapiens, UniProt P15036 1-469)
T3 sequence: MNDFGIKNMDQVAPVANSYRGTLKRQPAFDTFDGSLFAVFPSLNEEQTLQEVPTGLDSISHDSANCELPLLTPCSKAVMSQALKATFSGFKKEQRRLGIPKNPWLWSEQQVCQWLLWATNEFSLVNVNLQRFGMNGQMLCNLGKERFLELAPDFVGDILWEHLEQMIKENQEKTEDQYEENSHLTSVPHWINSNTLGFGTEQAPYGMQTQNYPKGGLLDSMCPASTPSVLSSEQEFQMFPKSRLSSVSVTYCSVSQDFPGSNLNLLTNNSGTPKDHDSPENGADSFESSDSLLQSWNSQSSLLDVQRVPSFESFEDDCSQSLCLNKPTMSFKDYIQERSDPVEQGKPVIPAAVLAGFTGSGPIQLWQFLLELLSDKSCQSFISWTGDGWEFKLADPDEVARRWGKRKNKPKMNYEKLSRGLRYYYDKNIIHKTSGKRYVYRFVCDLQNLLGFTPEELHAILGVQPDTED
How it was run: as §1

[4] = target: T4, SPDEF (Homo sapiens, UniProt O95238 1-335)
T4 sequence: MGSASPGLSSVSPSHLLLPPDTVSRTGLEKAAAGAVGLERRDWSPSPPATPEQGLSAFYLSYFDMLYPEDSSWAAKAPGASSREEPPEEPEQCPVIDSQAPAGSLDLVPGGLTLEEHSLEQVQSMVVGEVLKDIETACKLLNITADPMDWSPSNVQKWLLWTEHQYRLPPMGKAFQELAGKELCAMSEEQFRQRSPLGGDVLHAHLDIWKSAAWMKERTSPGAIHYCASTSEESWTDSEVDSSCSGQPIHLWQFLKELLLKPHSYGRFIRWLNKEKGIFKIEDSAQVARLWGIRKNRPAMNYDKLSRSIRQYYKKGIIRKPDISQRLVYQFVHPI
How it was run: as §1

[5] = target: T5, ETV7 (Homo sapiens, UniProt Q9Y603 1-341)
T5 sequence: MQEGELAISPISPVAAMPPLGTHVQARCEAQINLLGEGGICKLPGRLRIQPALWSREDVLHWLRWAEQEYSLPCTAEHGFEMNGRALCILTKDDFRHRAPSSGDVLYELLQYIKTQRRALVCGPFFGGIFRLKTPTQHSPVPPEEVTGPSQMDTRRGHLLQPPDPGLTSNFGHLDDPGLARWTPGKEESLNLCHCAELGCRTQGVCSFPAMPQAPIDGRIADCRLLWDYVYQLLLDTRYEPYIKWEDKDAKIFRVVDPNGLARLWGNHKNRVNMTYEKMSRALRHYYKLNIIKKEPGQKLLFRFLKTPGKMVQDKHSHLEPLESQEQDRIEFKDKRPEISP
How it was run: as §1

[6] = target: T6, ELF5 (Homo sapiens, UniProt Q9UKW6-2 1-255)
T6 sequence: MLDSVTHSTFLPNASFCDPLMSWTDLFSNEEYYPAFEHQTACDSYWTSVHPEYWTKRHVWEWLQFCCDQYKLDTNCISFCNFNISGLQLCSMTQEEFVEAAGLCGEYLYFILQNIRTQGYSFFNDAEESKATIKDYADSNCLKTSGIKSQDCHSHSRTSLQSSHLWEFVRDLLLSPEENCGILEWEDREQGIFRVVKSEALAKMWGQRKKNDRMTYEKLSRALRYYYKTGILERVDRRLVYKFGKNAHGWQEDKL
How it was run: as §1

[7] = target: T7, ETV3 (Homo sapiens, UniProt P41162-2 1-143)
T7 sequence: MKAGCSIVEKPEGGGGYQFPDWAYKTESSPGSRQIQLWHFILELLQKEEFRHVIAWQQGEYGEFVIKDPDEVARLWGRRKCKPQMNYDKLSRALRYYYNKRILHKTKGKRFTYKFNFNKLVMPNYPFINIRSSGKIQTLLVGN
How it was run: as §1

[8] = target: ETV6 (Homo sapiens, UniProt P41212 1-452)
How it was run: as §1

ETV6, sequence (P41212 whole entry): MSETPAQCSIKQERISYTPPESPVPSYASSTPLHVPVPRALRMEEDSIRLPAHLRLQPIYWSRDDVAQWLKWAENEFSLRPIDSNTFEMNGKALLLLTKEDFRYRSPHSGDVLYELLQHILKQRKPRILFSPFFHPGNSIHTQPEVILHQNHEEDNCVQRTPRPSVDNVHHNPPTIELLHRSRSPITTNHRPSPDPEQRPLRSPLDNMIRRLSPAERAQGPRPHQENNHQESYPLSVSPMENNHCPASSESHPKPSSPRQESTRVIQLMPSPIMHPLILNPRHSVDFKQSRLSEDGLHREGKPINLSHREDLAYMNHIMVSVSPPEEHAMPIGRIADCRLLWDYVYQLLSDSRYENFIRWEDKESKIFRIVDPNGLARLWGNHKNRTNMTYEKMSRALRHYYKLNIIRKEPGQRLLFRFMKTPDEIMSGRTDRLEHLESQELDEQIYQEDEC

| Sequence | binding signal [1] | binding signal [2] | binding signal [3] | binding signal [4] | binding signal [5] | binding signal [6] | binding signal [7] | binding signal [8] |
| --- | --- | --- | --- | --- | --- | --- | --- | --- |
| ACACAT | 1.29 fold enrichment (6-mer frequency, TF over GST control) | 1.23 fold enrichment (6-mer frequency, TF over GST control) | 1.27 fold enrichment (6-mer frequency, TF over GST control) | 1.31 fold enrichment (6-mer frequency, TF over GST control) | 1.27 fold enrichment (6-mer frequency, TF over GST control) | 1.23 fold enrichment (6-mer frequency, TF over GST control) | 1.2 fold enrichment (6-mer frequency, TF over GST control) | 1.22 fold enrichment (6-mer frequency, TF over GST control) |
| CACTCA | 1.2 fold enrichment (6-mer frequency, TF over GST control) | 1.11 fold enrichment (6-mer frequency, TF over GST control) | 1.16 fold enrichment (6-mer frequency, TF over GST control) | 1.14 fold enrichment (6-mer frequency, TF over GST control) | 1.21 fold enrichment (6-mer frequency, TF over GST control) | 1.12 fold enrichment (6-mer frequency, TF over GST control) | 1.09 fold enrichment (6-mer frequency, TF over GST control) | 1.14 fold enrichment (6-mer frequency, TF over GST control) |
| TCTTCA | 1.29 fold enrichment (6-mer frequency, TF over GST control) | 1.37 fold enrichment (6-mer frequency, TF over GST control) | 1.11 fold enrichment (6-mer frequency, TF over GST control) | 1.25 fold enrichment (6-mer frequency, TF over GST control) | 1.13 fold enrichment (6-mer frequency, TF over GST control) | 1.16 fold enrichment (6-mer frequency, TF over GST control) | 1.16 fold enrichment (6-mer frequency, TF over GST control) | 1.25 fold enrichment (6-mer frequency, TF over GST control) |
| AACAAG | 1.19 fold enrichment (6-mer frequency, TF over GST control) | 1.18 fold enrichment (6-mer frequency, TF over GST control) | 1.06 fold enrichment (6-mer frequency, TF over GST control) | 1.05 fold enrichment (6-mer frequency, TF over GST control) | 1.14 fold enrichment (6-mer frequency, TF over GST control) | 1.22 fold enrichment (6-mer frequency, TF over GST control) | 1.11 fold enrichment (6-mer frequency, TF over GST control) | 1.12 fold enrichment (6-mer frequency, TF over GST control) |
| TAGGAA | 1.17 fold enrichment (6-mer frequency, TF over GST control) | 1.15 fold enrichment (6-mer frequency, TF over GST control) | 1.19 fold enrichment (6-mer frequency, TF over GST control) | 1.11 fold enrichment (6-mer frequency, TF over GST control) | 1.04 fold enrichment (6-mer frequency, TF over GST control) | 1.29 fold enrichment (6-mer frequency, TF over GST control) | 1.22 fold enrichment (6-mer frequency, TF over GST control) | 1.37 fold enrichment (6-mer frequency, TF over GST control) |
| CTTTTA | 1.39 fold enrichment (6-mer frequency, TF over GST control) | 1.42 fold enrichment (6-mer frequency, TF over GST control) | 1.32 fold enrichment (6-mer frequency, TF over GST control) | 1.18 fold enrichment (6-mer frequency, TF over GST control) | 1.42 fold enrichment (6-mer frequency, TF over GST control) | 1.21 fold enrichment (6-mer frequency, TF over GST control) | 1.4 fold enrichment (6-mer frequency, TF over GST control) | 1.31 fold enrichment (6-mer frequency, TF over GST control) |
| GTCCCG | 1.22 fold enrichment (6-mer frequency, TF over GST control) | 1.3 fold enrichment (6-mer frequency, TF over GST control) | 1.22 fold enrichment (6-mer frequency, TF over GST control) | 1.34 fold enrichment (6-mer frequency, TF over GST control) | 1.19 fold enrichment (6-mer frequency, TF over GST control) | 1.23 fold enrichment (6-mer frequency, TF over GST control) | 1.32 fold enrichment (6-mer frequency, TF over GST control) | 1.13 fold enrichment (6-mer frequency, TF over GST control) |
| CTCAGC | 1.1 fold enrichment (6-mer frequency, TF over GST control) | 1.36 fold enrichment (6-mer frequency, TF over GST control) | 1.22 fold enrichment (6-mer frequency, TF over GST control) | 1.15 fold enrichment (6-mer frequency, TF over GST control) | 1.21 fold enrichment (6-mer frequency, TF over GST control) | 1.08 fold enrichment (6-mer frequency, TF over GST control) | 1.32 fold enrichment (6-mer frequency, TF over GST control) | 1.2 fold enrichment (6-mer frequency, TF over GST control) |
| TGTCCG | 1.31 fold enrichment (6-mer frequency, TF over GST control) | 1.4 fold enrichment (6-mer frequency, TF over GST control) | 1.52 fold enrichment (6-mer frequency, TF over GST control) | 1.8 fold enrichment (6-mer frequency, TF over GST control) | 1.51 fold enrichment (6-mer frequency, TF over GST control) | 1.62 fold enrichment (6-mer frequency, TF over GST control) | 1.6 fold enrichment (6-mer frequency, TF over GST control) | 1.55 fold enrichment (6-mer frequency, TF over GST control) |
